According to PubChem BioAssay (NCATS):
Inconclusive results are not listed. Calls of active or inactive are those of the source. Unless noted, calls follow the shape of the full dose curve.

Tests used:
[1] = qHTS for Inhibitors of the Functional Ribonucleoprotein Complex (vRNP) of Lassa (LASV) Arenavirus: LASV Primary Screen - GLuc reporter signal (AID 1347082; calls by dose curve; tested in HEK293 reporter line; also: nearly all actives have a fitted effect of over 60% in size)
[2] = qHTS for Inhibitors of the Functional Ribonucleoprotein Complex (vRNP) of Lassa (LASV) Arenavirus: Viability assay - alamar blue signal for LASV Primary Screen (AID 1347083; calls by dose curve; tested in HEK293 reporter line; also: nearly all actives have a fitted effect of over 80% in size)
[3] = qHTS for Inhibitors of the Functional Ribonucleoprotein Complex (vRNP) of Lymphocytic Choriomeningitis Arenaviruses (LCMV): Viability assay - alamar blue signal for LCMV Primary Screen (AID 1347085; calls by dose curve; tested in HEK293 reporter line; also: nearly all actives have a fitted effect of over 80% in size)
[4] = target: Nucleoprotein (Lymphocytic choriomeningitis virus (strain Armstrong)) (UniProt P09992); assay: qHTS for Inhibitors of the Functional Ribonucleoprotein Complex (vRNP) of Lymphocytic Choriomeningitis Arenaviruses (LCMV): LCMV Primary Screen - GLuc reporter signal (AID 1347086); also: nearly all actives have a fitted effect of over 70% in size
Chain of Nucleoprotein (Lymphocytic choriomeningitis virus (strain Armstrong)) (P09992 whole entry, looked up): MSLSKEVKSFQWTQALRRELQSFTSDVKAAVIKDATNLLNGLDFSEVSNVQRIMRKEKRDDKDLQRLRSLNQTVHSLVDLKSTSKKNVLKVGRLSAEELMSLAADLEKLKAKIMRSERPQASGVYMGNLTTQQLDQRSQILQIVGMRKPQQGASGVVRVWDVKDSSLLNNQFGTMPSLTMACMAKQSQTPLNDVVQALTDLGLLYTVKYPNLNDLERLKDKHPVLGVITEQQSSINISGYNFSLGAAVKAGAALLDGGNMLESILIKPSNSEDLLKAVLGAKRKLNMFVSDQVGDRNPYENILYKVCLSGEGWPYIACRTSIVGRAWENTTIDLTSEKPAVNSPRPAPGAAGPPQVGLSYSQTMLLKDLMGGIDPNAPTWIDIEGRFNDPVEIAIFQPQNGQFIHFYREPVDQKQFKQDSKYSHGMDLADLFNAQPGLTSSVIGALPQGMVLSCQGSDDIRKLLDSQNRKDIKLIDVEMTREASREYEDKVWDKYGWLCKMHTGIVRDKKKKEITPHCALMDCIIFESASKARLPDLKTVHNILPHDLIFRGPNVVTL
% is scaled to controls: 0 for no effect and ±100 for the full control effect.
Also: series mostly up to about 57 µM.

CC(=O)OC[C@H]1O[C@@](COC(C)=O)(O[C@H]2O[C@H](COC(C)=O)[C@@H](OC(C)=O)[C@H](OC(C)=O)[C@H]2OC(C)=O)[C@@H](OC(C)=O)[C@@H]1OC(C)=O
inactive: Potency [1] | Potency [2] | Potency [3] | Potency [4]

CC(C)C[C@@H](N)C(=O)O
inactive: Potency [1] | Potency [2] | Potency [3] | Potency [4]

Oc1cc(O)c2c(c1)O[C@H](c1ccc(O)c(O)c1)[C@H](O)C2
inactive: Potency [1] | Potency [2] | Potency [3] | Potency [4]

CS(=O)(=O)c1ccc(-c2cn3ccccc3n2)cc1
inactive: Potency [1] | Potency [2] | Potency [3] | Potency [4]

CC1(C)[C@H](C(=O)O)N2C(=O)C[C@H]2S1(=O)=O
inactive: Potency [1] | Potency [2] | Potency [3] | Potency [4]

Cc1cc2c(OCC(CNC(C)(C)C)OC(=O)c3ccccc3)cccc2[nH]1 (stereo not given)
inactive: Potency [1] | Potency [2] | Potency [3] | Potency [4]

CCOCCOC(=O)/C=C/c1ccc(OC)cc1
inactive: Potency [1] | Potency [2] | Potency [3] | Potency [4]

OCCN1CCN(CCCN2c3ccccc3C=Cc3ccccc32)CC1
inactive: Potency [1] | Potency [2] | Potency [3] | Potency [4]

CCc1cc2cc(OC)c(OC)cc2c(Cc2ccccc2)n1
inactive: Potency [1] | Potency [2] | Potency [3] | Potency [4]

CNC(=O)Oc1ccc2c(c1)[C@]1(C)CCN(C)[C@@H]1N2C
inactive: Potency [1] | Potency [2] | Potency [3] | Potency [4]

Cc1c(C)c2c(c(C)c1OC(=O)CCC(=O)OCCO)CC[C@@](C)(CCC[C@H](C)CCC[C@H](C)CCCC(C)C)O2
inactive: Potency [1] | Potency [2] | Potency [3] | Potency [4]

O=C(Nc1ccc(S(=O)(=O)N2CCOCC2)cc1)c1cc(Cl)ccc1NS(=O)(=O)c1ccc(Cl)s1
inactive: Potency [1] | Potency [2] | Potency [3] | Potency [4]

Oc1ccc(O)cc1
inactive: Potency [1] | Potency [2] | Potency [3] | Potency [4]

OCc1cc(C(O)CNCCCCCCOCCCCc2ccccc2)ccc1O (stereo not given)
inactive: Potency [1] | Potency [2] | Potency [3] | Potency [4]

CCCCCCCCCCCCCCC[C@H](O)[C@@H](N)CO
inactive: Potency [1] | Potency [2] | Potency [3] | Potency [4]

CCOc1ccc(C(=O)OCCN(CC)CC)cc1
inactive: Potency [1] | Potency [2] | Potency [3] | Potency [4]

Nc1ccc(S(=O)(=O)Nc2nccs2)cc1
inactive: Potency [1] | Potency [2] | Potency [3] | Potency [4]

Nc1nc(=O)n([C@@H]2O[C@H](CO)[C@@H](O)[C@@H]2F)cc1I
inactive: Potency [1] | Potency [2] | Potency [3] | Potency [4]

O=C1c2ccccc2S(=O)(=O)N1CCCCN1CCN(c2ncccn2)CC1
inactive: Potency [1] | Potency [2] | Potency [3] | Potency [4]

CN(C)CCCN1c2ccccc2Sc2ccc(C(F)(F)F)cc21
inactive: Potency [1] | Potency [2] | Potency [3] | Potency [4]

CN(C)CCC(c1ccccc1)c1ccccn1 (stereo not given)
inactive: Potency [1] | Potency [2] | Potency [3] | Potency [4]

CC[N+](CC)(CC(=O)Nc1c(C)cccc1C)Cc1ccccc1
inactive: Potency [1] | Potency [2] | Potency [3] | Potency [4]

OC(CCN1CCCCC1)(c1ccccc1)c1ccccc1
inactive: Potency [1] | Potency [2] | Potency [3] | Potency [4]

Cc1cc(O)c(C(C)C)cc1Cl
inactive: Potency [1] | Potency [2] | Potency [3] | Potency [4]

CCN(CC)CCOCCOC(=O)C1(c2ccccc2)CCCC1
inactive: Potency [1] | Potency [2] | Potency [3] | Potency [4]

CCN(CC)CCOc1ccc(Cc2ccccc2)cc1
inactive: Potency [1] | Potency [2] | Potency [3] | Potency [4]

O=C1c2ccccc2C(=O)C1c1ccccc1
inactive: Potency [1] | Potency [2] | Potency [3] | Potency [4]

CCCC(=O)O[C@]1(C(=O)CC)CC[C@H]2[C@@H]3CCC4=CC(=O)CC[C@]4(C)[C@H]3[C@@H](O)C[C@@]21C
inactive: Potency [1] | Potency [2] | Potency [3] | Potency [4]

CC(CC1c2ccccc2CCc2ccccc21)CN(C)C (stereo not given)
inactive: Potency [1] | Potency [2] | Potency [3] | Potency [4]

CN(C)CCN(Cc1cccs1)c1ccccn1
inactive: Potency [1] | Potency [2] | Potency [3] | Potency [4]

O=C(O)CN(CCOCCOCCN(CC(=O)O)CC(=O)O)CC(=O)O
inactive: Potency [1] | Potency [2] | Potency [3] | Potency [4]

CC1=CC(=O)c2ccccc2C1=O
inactive: Potency [1] | Potency [2] | Potency [3] | Potency [4]

CC[N+]1(CC)CCC(=C(c2ccccc2)c2ccccc2)C1C (stereo not given)
inactive: Potency [1] | Potency [2] | Potency [3] | Potency [4]

CCc1ccc(C(=O)C(C)CN2CCCCC2)cc1 (stereo not given)
inactive: Potency [1] | Potency [2] | Potency [3] | Potency [4]

CC(C)[C@@H]1CC[C@@H](C)CC1=O
inactive: Potency [1] | Potency [2] | Potency [3] | Potency [4]

C#CCN(C)CCCOc1ccc(Cl)cc1Cl
inactive: Potency [1] | Potency [2] | Potency [3] | Potency [4]

CCCc1cc(C(N)=S)ccn1
inactive: Potency [1] | Potency [2] | Potency [3] | Potency [4]

CCCCNc1cc(C(=O)O)cc(S(N)(=O)=O)c1Oc1ccccc1
inactive: Potency [1] | Potency [2] | Potency [3] | Potency [4]

Cc1ccc(O)c(-n2nc3ccccc3n2)c1
inactive: Potency [1] | Potency [2] | Potency [3] | Potency [4]

CCOC(=O)c1ccc(OC(=O)CCCCCN=C(N)N)cc1
inactive: Potency [1] | Potency [2] | Potency [3] | Potency [4]

CC1=C(CC(=O)O)c2cc(F)ccc2/C1=C\c1ccc(S(C)=O)cc1 (stereo not given)
inactive: Potency [1] | Potency [2] | Potency [3] | Potency [4]

O=C(c1cc(O)c(O)c(O)c1)c1ccc(O)c(O)c1O
inactive: Potency [1] | Potency [2] | Potency [3] | Potency [4]

CC(C)(Cc1c[nH]c2ccccc12)NCC(O)COc1ccccc1C#N (stereo not given)
inactive: Potency [1] | Potency [2] | Potency [3] | Potency [4]

Cc1c(Cl)cccc1Nc1ccccc1C(=O)O
inactive: Potency [1] | Potency [2] | Potency [3] | Potency [4]

CCN(CC)C(=O)C1CN2CCc3cc(OC)c(OC)cc3C2CC1OC(C)=O (stereo not given)
inactive: Potency [1] | Potency [2] | Potency [3] | Potency [4]

C[C@@H]1CC[C@@]2(OC1)O[C@H]1C[C@H]3[C@@H]4CC[C@H]5C[C@@H](O)CC[C@]5(C)[C@H]4CC(=O)[C@]3(C)[C@H]1[C@@H]2C
inactive: activity change, negative = inhibition [1] -9.4% [at 5.82 µM] | activity change, negative = reduced viability [2] -7.37% [at 5.82 µM] | activity change, negative = lower viability [3] -0.186% [at 5.82 µM] | activity change, negative = inhibition [4] 19.7% [at 5.82 µM]

NCCNc1cccc2ccccc12
inactive: Potency [1] | Potency [2] | Potency [3] | Potency [4]

Nc1ccn(C2CO[C@H](CO)O2)c(=O)n1 (stereo not given in full)
inactive: Potency [1] | Potency [2] | Potency [3] | Potency [4]

CCN(CC)CCOC(=O)C(Cc1cccc2ccccc12)CC1CCCO1 (stereo not given)
inactive: Potency [1] | Potency [2] | Potency [3] | Potency [4]

CCCCCCCCCCOCC(O)CN (stereo not given)
inactive: Potency [1] | Potency [2] | Potency [3] | Potency [4]

COC(=O)C1=C(C)NC(C)=C(C(=O)OC)C1c1ccccc1[N+](=O)[O-]
inactive: Potency [1] | Potency [2] | Potency [3] | Potency [4]

C[C@@H](CN(C)C)CN1c2ccccc2Sc2ccccc21
inactive: Potency [1] | Potency [2] | Potency [3] | Potency [4]

CSc1ccc(/C=C2/C(C)=C(CC(=O)O)c3cc(F)ccc32)cc1
inactive: Potency [1] | Potency [2] | Potency [3] | Potency [4]

NC[C@H]1O[C@H](O[C@H]2[C@H](O)[C@@H](O[C@H]3O[C@H](CO)[C@@H](O)[C@H](N)[C@H]3O)[C@H](N)C[C@@H]2N)[C@H](N)[C@@H](O)[C@@H]1O
inactive: Potency [1] | Potency [2] | Potency [3] | Potency [4]

COc1cc2c(cc1OC)C(C(C(=O)N(CCc1ccc(OC)c(OC)c1OC)CCc1ccc(OC)c(OC)c1OC)c1ccccc1)=NCC2 (stereo not given)
inactive: Potency [1] | Potency [2] | Potency [3] | Potency [4]

CC(=O)[C@H]1CC[C@H]2[C@@H]3CC=C4C[C@@H](O)CC[C@]4(C)[C@H]3CC[C@]12C
inactive: Potency [1] | Potency [2] | Potency [3] | Potency [4]

O=C(O)CCC(=O)OC[C@@H](NC(=O)C(Cl)Cl)[C@H](O)c1ccc([N+](=O)[O-])cc1
inactive: Potency [1] | Potency [2] | Potency [3] | Potency [4]

CC(=O)N1CCN(c2ccc(O)cc2)CC1
inactive: Potency [1] | Potency [2] | Potency [3] | Potency [4]

CCCCNc1c(C(=O)OCC)c(C)nc2c1cnn2CC
inactive: Potency [1] | Potency [2] | Potency [3] | Potency [4]

O=C1NCN(c2ccccc2)C12CCN(CCCC(c1ccc(F)cc1)c1ccc(F)cc1)CC2
inactive: Potency [1] | Potency [2] | Potency [3] | Potency [4]
